# Source: PubChem
# HT1080-NT tox = qHTS for induction of synthetic lethality in tumor cells producing 2HG: qHTS for the HT-1080-NT fibrosarcoma cell line | HT-1080-NT fibrosarcoma viability, CellTiter-Glo ATP luminescence, 48 h | Potency, µM (doses to about 46.1 µM), inactives show at the top dose activity, negative = less viability, hits mostly cytotoxic | 1.6% of 360,000 active | AID 686970, 2013;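 note: NT is the 2HG producing partner of a matched IDH1 knockdown line; potency is the fitted concentration of half-maximal effect; 0% = DMSO-treated cells and -100% = media-only wells without cells; nearly all actives have a fitted effect of over 55% in size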
#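 HT-1080-NT fibrosarcoma cells (2HG-overproducing), 750 cells/well in RPMI with 5% FBS, dosed after 2 h and incubated 48 h at 37C. CellTiter-Glo luminescence normalized to DMSO and no-cell wells; concentration-response curves fitted and classed.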
# HT1080 IDH1KD tx = qHTS for induction of synthetic lethality in tumor cells producing 2HG: qHTS for the HT-1080-IDH1KD cell line | HT-1080 IDH1 knockdown viability, ATP luminescence, 48 h | Potency, µM (series often up to 46.1 µM), without a hit: top-dose activity, negative = toxicity, usual class: cytotoxic | 2% of 360,000 active;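 note: potency is the fitted concentration of half-maximal effect; 0% = DMSO wells and -100% = cell-free medium wells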
#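 After a 2 h attachment period, IDH1KD HT-1080 cells took pin-transferred compound for 48 h at 37 °C; ATP-based luminescence after 10 min room-temperature reagent incubation reported viability.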
# TDP1 cell noCPT = qHTS for Inhibitors of human tyrosyl-DNA phosphodiesterase 1 (TDP1): qHTS in cells in absence of CPT; 15% of 420,000 active; Potency, µM (top dose mostly 46.2 µM), without a hit: at the top dose activity change, negative = growth inhibition, most hits filed as inhibitors; AID 686978, 2013; DT40 Tdp1-/- hTDP1 cells, no CPT, ATP luminescence, 48 h; note: potency is the fitted concentration of half-maximal effect; nearly all actives have a fitted effect of over 55% in size
#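 A cellular qHTS used chicken DT40 cells lacking endogenous Tdp1 but carrying stably transfected human TDP1. Compounds were applied without camptothecin, and cell growth kinetics were judged by ATP-dependent luminescence after ≥48 hr.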
# TDP1 cell CPT = qHTS for Inhibitors of human tyrosyl-DNA phosphodiesterase 1 (TDP1): qHTS in cells in presence of CPT; Potency, µM (series often up to 46.2 µM), without a hit: at the top dose activity change, negative = growth inhibition, actives largely listed as inhibitors; 12% of 420,000 active; chicken DT40 Tdp1-/-;hTDP1 cells + 20 nM CPT, ATP luminescence, 48 h; note: potency is the fitted concentration of half-maximal effect; nearly all actives have a fitted effect of over 55% in size
#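 Chicken DT40 Tdp1-/- cells complemented with human TDP1, 400 cells/well, exposed to compounds plus 20 nM camptothecin for at least 48 h at 37 C; viability read as ATP content by CellTiter-Glo luminescence.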
# IL1B secr inh = qHTS for Inhibitors of Inflammasome Signaling: IL-1-beta AlphaLISA Primary Screen. THP-1 LPS/ATP IL-1B secretion, AlphaLISA, 16 h; active compounds read low. activity change, % at 57.5 µM. 4.7% of 360,000 active. AID 743279, 2014; in the data active = activity change below about -50%; inconclusive = mostly about -30% to -49%
#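 THP-1 cells pretreated 1 hr with compounds (up to 57.5 uM final), then stimulated with LPS (250 ng/mL final) plus ATP (1.25 mM final); secreted IL-1B measured by AlphaLISA after 16 hr, decreased signal indicating inhibition.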
# ELG1 repair inh = qHTS screen for small molecules that inhibit ELG1-dependent DNA repair in human embryonic kidney (HEK293T) cells expressing luciferase-tagged ELG1 | 2.3% of 330,000 active | HEK293T ELG1-luciferase reporter, luminescence, 16 h; DNA damage induced by 5-fluorouridine | Potency, µM (doses to about 46.1 µM), for inactives: at the highest dose activity change, negative = inhibition, most hits filed as inhibitors; note: potency is the fitted concentration of half-maximal effect; nearly all actives have a fitted effect of over 55% in size
#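 Cells (2,000 per well) received 5-fluorouridine plus test compound or DMSO and were incubated 16 hr at 37 °C, 5% CO2. Luciferase activity was read by luminescence 30 min after ONE-Glo addition; signal suppression marked inhibition of damage-induced ELG1 function.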
# * marks the source's active call; other numbers are inactive results; ? = inconclusive; / = no result given. The list is not random: actives were taken first. Their share in the collection is about 19%. Unless noted, calls come from the whole dose curve; as a rule, active = well fitted curve in the direction sought with a large enough effect; inconclusive = small, poorly fitted or top-dose-only effect, or another doubt; inactive = no such curve, though single readings can be large; an effect the other way counts as inactive or inconclusive. Unless noted, % is set by controls: 0 for no effect and ±100 for the full control effect.
SMILES,HT1080-NT tox,HT1080 IDH1KD tx,TDP1 cell noCPT,TDP1 cell CPT,IL1B secr inh,ELG1 repair inh
COc1ccc(C)cc1NC(=O)CNC(c1ccccc1)c1ccccc1,-1%,12%,?,?,-6,-8%
CCn1c(=O)n(CC)c2cc(N3CCCC3)c(NC(=O)c3ccccc3C)cc21,6%,-16%,21µM*,16µM*,8,?
Oc1ccc2ccccc2c1-c1sc(Nc2ccccc2)n[n+]1-c1ccc(F)cc1,0%,-14%,16µM*,?,8,16%
COc1ccc(C(=O)Nc2ccc(NC(=O)c3ccccc3F)cn2)cc1,-2%,-1%,-6%,0%,-13,?
COC(=O)c1ccc(Cn2c(SCC(=O)NCc3ccccc3)nc3ccccc32)cc1,/,/,23µM*,21µM*,/,/
Cc1ccc(S(=O)(=O)Nc2ccc3c(c2)C(=O)N([C@H](C)CO)C[C@H](C)[C@@H](CN(C)C(=O)Nc2ccc(C(F)(F)F)cc2)O3)cc1,-20%,-29%,?,?,?,?
Cc1cccc(NC(=O)c2ccc3nc(CCc4ccccc4)oc3c2)c1C,/,/,?,18µM*,/,/
CCCCN1CC(c2nc3ccccc3n2CCCCOc2c(C)cccc2C)CC1=O (stereo not drawn),/,/,7.3µM*,12µM*,/,/
CCOc1ccc(NC(=S)Nc2ccccc2C2(C)CC2)cc1,3%,-20%,8.2µM*,?,?,?
COc1cccc(CN2CCNC(=O)C2CC(=O)N(C)C2CCOCC2)c1OC (stereo not drawn),3%,-2%,-2%,-2%,5,6%
CCOc1ccccc1CN1CCc2nc(N3CCN(c4ccccc4F)CC3)ncc2C1,/,/,21µM*,16µM*,/,/
CC(C)N=C1NN=C(c2ccc(F)cc2)CS1,-8%,-9%,23µM*,18µM*,-1,?
CC(=NNC(=S)N1CCCCC1)c1ccccn1,-20%,?,0.0082µM*,0.026µM*,-74*,/
CN(C)C=Nc1ccc([N+](=O)[O-])c2ccccc12,-15%,-13%,?,5%,?,/
Cc1nn(C)c2ncc(C(N)=O)c(Oc3cccnc3)c12,3%,11%,-23%,3%,0,4%
O=C(NCc1cccc(F)c1)C1CCC(=O)N(C2CC2)C1 (stereo not drawn),9%,-3%,11%,2%,3,0%
CCCC1O[C@@H]2C[C@H]3[C@@H]4CCC5=CC(=O)C=C[C@]5(C)[C@H]4[C@@H](O)C[C@]3(C)[C@]2(C(=O)CO)O1 (stereo partly drawn),-3%,9%,?,-3%,-65*,7%
Cc1ccc(C(=O)Nc2cc([N+](=O)[O-])ccc2C)cc1,2%,-1%,8%,4%,42,10%
Cc1ccc(NCCC#N)cc1C,-5%,1%,-21%,1%,5,?
